Assay results from PubChem BioAssay (NCATS).
Records with an inconclusive call do not appear. Values without a mark were called inactive. Active and inactive are the calls of the source. Calls follow the shape of the dose curve; as a rule, active = well fitted inhibition curve with a large enough effect; inconclusive = small, poorly fitted or top-dose-only effect; inactive = no such curve, though single readings can be large or run the other way.

Assay: qHTS for Inhibitors of ATXN expression: Validation (AID 588378); also: nearly all actives have a fitted effect of over 75% in size
Conditions: cell-based ATXN2 expression reporter assay, luminescence; series mostly up to 57.1 µM; activity change, negative = inhibition: at the top concentration
Source text: Spinocerebellar ataxia type 2 (SCA2) is a multisystem neurodegenerative disease caused by a dominantly-acting mutation leading to expansion of a polyQ domain in the ataxin-2 protein (ATXN2). SCA2 patients develop progressive ataxia and later lose function in other neuronal systems. Prominent parkinsonian signs develop in some patients. Similar to many neurodegenerative disorders, no symptomatic or disease-modifying treatments are known.
The primary objective of project is to identify compounds inhibiting ATXN2 expression and to test them for efficacy in SCA2 mouse models. To this end, in a collaboration between Dr. Daniel Scoles and scientists at NCGC, a cell-based assay adapted to high-throughput screening has been developed to screen the NIH Molecular Libraries Small Molecule Repository (MLSMR).
NIH Chemical Genomics Center [NCGC]
NIH Molecular Libraries Probe Centers Network [MLPCN]
Assay Submitter (PI): Stefan Pulst and Daniel Scoles, University of Utah
4 ul of HEK293-ATXN2-FFLuc cell suspension (TBD cells/microL in phenol-red free DMEM) are dispensed into Greiner white solid bottom 1536-well assay plates, yielding a final well density of TBD cells/well. Plates are incubated for 2 hrs at 37 degrees C in 5% humidified CO2 to allow cell attachment. Compounds are then transferred via Kalypsys pin tool equipped with 1536-pin array (10nl slotted pins, V&P Scientific, San Diego, CA). In addition, duplicate serial dilutions of the control compounds ChemBridge 5553825, a previously identified ATXN2 expression inhibitor, and a known luciferase inhibitor, are pin-transferred. After incubation at 37 degrees C in 5% humidified CO2 for 24 hrs, CellTiter-Fluor reagent (1 ul) (Promega, Madison, WI) is then added and plates are incubated for 30 minutes, before being transferred to a ViewLux high-throughput CCD imager (PerkinElmer), wherein single end-point fluorescence measurements are acquired using the 405 nm excitation/525 nm emission filter set to assess cell viability. Next, Bright-Glo luciferase substrate detection reagent (3 ul) (Promega, Madison, WI) is added to each well and incubated for an additional 5 minutes. Luminescence is then measured on the ViewLux imager equipped with a clear emission filter using a 2 sec exposure.
% is scaled to controls: 0 for no effect and ±100 for the full control effect; potency is read from the fitted curve at half-maximal effect.

Structure (SMILES)	activity change, negative = inhibition [%]	Potency
O=c1[nH]c2ccccc2n1C1CCN(CCCC(c2ccc(F)cc2)c2ccc(F)cc2)CC1	-12.2	
Cc1ncc(CNC(=O)N(CCCl)N=O)c(N)n1	-3.57	
CC(C)=CCOc1c2occc2cc2ccc(=O)oc12	-8.14	
CC[C@@H](CO)NC(=O)[C@@H]1C=C2c3cccc4[nH]cc(c34)C[C@H]2N(C)C1	-21	
c1ccc(C2CC2)c(OCC2=NCCN2)c1	-19.4	
NCC(O)c1ccc(O)cc1 (stereo unspecified)	-12.7	
Cc1cc2c(C(C)C)c(O)c(O)c(C=O)c2c(O)c1-c1c(C)cc2c(C(C)C)c(O)c(O)c(C=O)c2c1O		7.08 µM (active)
NN=C(N)N		inactive
O=C1NCN(c2ccccc2)C12CCN(CC1COc3ccccc3O1)CC2 (stereo unspecified)	-7.5	
N#CC(C#N)=Cc1ccc(O)c(O)c1	-11.5	
CCCN1CCC[C@@H]2Cc3[nH]ncc3C[C@H]21		inactive
CC(O)(CS(=O)(=O)c1ccc(F)cc1)C(=O)Nc1ccc(C#N)c(C(F)(F)F)c1 (stereo unspecified)	-18.3	
CCC1(C2=NCCN2)Cc2ccccc2O1 (stereo unspecified)	-1.04	
Cc1ccc(S(=O)(=O)N[C@@H](CCCCN)C(=O)CCl)cc1	53.1	
Fc1ccc(C(OCCN2CCN(CCCc3ccccc3)CC2)c2ccc(F)cc2)cc1		20 µM (active)
Cc1c(OCC(F)(F)F)ccnc1CS(=O)c1nc2ccccc2[nH]1 (stereo unspecified)	36.9	

Structure (SMILES)	activity change, negative = inhibition [%]	Potency
CNCCC(Oc1ccc(C(F)(F)F)cc1)c1ccccc1 (stereo unspecified)		14.1 µM (active)
NCC1(CC(=O)O)CCCCC1	9.24	
CCCC(C)(COC(N)=O)COC(=O)NC(C)C (stereo unspecified)	-6.98	
CC(=O)[C@H]1CC[C@H]2[C@@H]3CC[C@H]4C[C@H](O)CC[C@]4(C)[C@H]3C(=O)C[C@]12C	-16.9	
CC[C@@H](CO)NC(=O)[C@@H]1C=C2c3cccc4c3c(cn4C)C[C@H]2N(C)C1	-12.5	
C[C@@H]1O[C@@H](O[C@H]2C[C@@H](O)[C@]3(CO)[C@H]4[C@H](O)C[C@]5(C)[C@@H](C6=CC(=O)OC6)CC[C@]5(O)[C@@H]4CC[C@]3(O)C2)[C@H](O)[C@H](O)[C@H]1O	-92.7	
COc1ccccc1N1CCNCC1	-16	
Nc1ccncc1	-6	
CC(=O)[C@H]1CC[C@H]2[C@@H]3CC[C@H]4C[C@](C)(O)CC[C@]4(C)[C@H]3CC[C@]12C	-4.51	
COc1ccc(C(CN(C)C)C2(O)CCCCC2)cc1 (stereo unspecified)	-18.4	
CCCN1CCC[C@@H]2Cc3nc(N)ncc3C[C@H]21	-2.34	
Cc1cccc(C)c1NC(=O)CN1CCCC1=O	-6.04	
CNCC(O)c1ccc(O)cc1 (stereo unspecified)	-6.71	
Cc1cccc(C)c1NC1=NCCCS1	-16	
NCC(CC(=O)O)c1ccc(Cl)cc1 (stereo unspecified)	1.1	
